Unmarked numbers belong to inactive results. Calls of active or inactive are those of the source. Cut-off read from the data, not from the text of the source: active = fold change permeability below about 0.7 or above about 1.3; inactive = in between.
Assay: compounds altering in vitro BBB leakiness – cell-based, FITC-avidin fluorescence, HTS, primary screen (AID 1963498); note: test concentration not given here
Conditions: brain endothelial barrier, actives lie on both sides
With `O=C(c1ccccc1)c1ccc2n1CCC2C(=O)O` (centres undefined) the fold change permeability was 2 (active).
`NO` showed a fold change permeability of 1.1.
In the case of `O=C1Cc2c([nH]c3ccc(Br)cc23)-c2ccccc2N1`, the fold change permeability is reported as 0.7 (active).
Compound `COC(=O)C1=C(C)NC(C)=C([N+](=O)[O-])C1c1ccccc1C(F)(F)F` (centres undefined) has a fold change permeability of 1.1.
For `NC(=O)C1=CN(C2OC(COP(=O)(O)OP(=O)(O)OC[C@H]3O[C@@H](n4cnc5c(N)ncnc54)C(OP(=O)(O)O)[C@H]3O)C(O)C2O)C=CC1` (some centres undefined), the fold change permeability was 0.9.
For `Cc1cc(C(=O)N2Cc3cnn(C)c3Nc3ccccc32)ccc1CNC(=O)N1CCN(Cc2cc(O)cc(O)c2)CC1`, the fold change permeability was 1.2.
For `Oc1ccc(O)cc1`, the fold change permeability was 1.4 (active).
With `O=C1c2c(O)cc(O)cc2O[C@H](c2ccc(O)c(O)c2)[C@H]1O` the fold change permeability was 1.
With `CC(C)(C)c1cc(/C=C(\C#N)C(N)=S)cc(C(C)(C)C)c1O` the fold change permeability was 1.5 (active).
Work on `COCCNC(=O)COc1ccc(OCCNC[C@H](O)COc2ccccc2)cc1` yielded a fold change permeability of 1.
With `Nc1nc(-c2ccccc2)c(Br)c(=O)[nH]1` the fold change permeability was 1.7 (active).
For `NCCCNCCCCNCCCN`, the fold change permeability was 1.6 (active).
For `CCC(=O)NS(=O)(=O)c1ccc(-c2c(-c3ccccc3)noc2C)cc1`, the fold change permeability was 0.9.
Work on `CS(=O)(=O)c1ccc(C2=C(c3ccccc3)C(=O)OC2)cc1` yielded a fold change permeability of 0.8.
With `COc1ccc(S(=O)(=O)N(CC(=O)NO)CC(C)C)cc1` the fold change permeability was 1.1.
For `Cn1c(=O)c2[nH]c(C3CCCC3)nc2n(C)c1=O`, the fold change permeability was 1.3 (active).
With `Cc1cc(C)c(/C=C2\C(=O)Nc3ccccc32)[nH]1` the fold change permeability was 23.2 (active).
With `COc1cc(O)c(C)c(O)c1C(=O)CCc1ccccc1` the fold change permeability was 1.8 (active).
In the case of `COc1cc2ncnc(-n3nc(-c4ccccn4)nc3N)c2cc1OC`, the fold change permeability is reported as 2 (active).
For `Cc1ccc(C(=O)Nc2sc(Nc3ccccc3)nc2C(N)=O)cc1`, the fold change permeability was 1.3 (active).
Compound `CC(=O)/C(C)=N/O` has a fold change permeability of 1.
`CNC(=O)c1cc2c(cn1)[nH]c1ccccc12` gave a fold change permeability of 0.8.
With `C[C@H](N[C@@H](CCc1ccccc1)C(=O)O)C(=O)N1CCC[C@H]1C(=O)O` the fold change permeability was 0.6 (active).
`NCCCCCCCCCCN` gave a fold change permeability of 0.9.
With `N#CC(C#N)=C(N)/C(C#N)=C/c1cc(O)c(O)c(O)c1` the fold change permeability was 1.7 (active).
In the case of `Cc1cc(Nc2cc(N3CCN(C)CC3)nc(Sc3ccc(NC(=O)C4CC4)cc3)n2)n[nH]1`, the fold change permeability is reported as 1.6 (active).
With `CC(CN(C)C)CN1c2ccccc2CCc2ccccc21` (centres undefined) the fold change permeability was 1.4 (active).
For `CN(C)c1ccc(/C=C2\C(=O)Nc3ccccc32)cc1`, the fold change permeability was 1.6 (active).
Compound `CC(C(=O)O)c1ccc(C(=O)c2cccs2)cc1` (centres undefined) has a fold change permeability of 0.8.
Compound `NC(=O)c1cnccn1` has a fold change permeability of 0.9.
With `C[C@]12CCC(=O)C=C1C=C[C@@H]1[C@@H]2CC[C@@]2(C)[C@H]1CC[C@@]21CCC(=O)O1` the fold change permeability was 1.1.
`OC[C@H]1O[C@@H](n2cnc3c(NC4CCCCC4)ncnc32)[C@H](O)[C@@H]1O` gave a fold change permeability of 1.2.
`CCCCCN=C(N)N/N=C/c1c[nH]c2ccc(OC)cc12` gave a fold change permeability of 0.9.
`Fc1cccc(/C=N\N=C/c2cccc(F)c2)c1` gave a fold change permeability of 0.8.
Work on `CCCCCCC(=O)OC1CC(C)(C)NC(C)(C)C1` yielded a fold change permeability of 0.9.
With `COc1cc(O)cc(CCc2ccc(OC)c(O)c2)c1` the fold change permeability was 1.9 (active).
Compound `Cc1cn([C@H]2C=C[C@@H](CO)O2)c(=O)[nH]c1=O` has a fold change permeability of 1.2.
`CC(=O)N[C@H]1[C@H]([C@H](O)[C@H](O)CO)OC(C(=O)O)=C[C@@H]1N=C(N)N` gave a fold change permeability of 0.9.
`CC[N+](CC)(CC)CCOc1cccc(OCC[N+](CC)(CC)CC)c1OCC[N+](CC)(CC)CC` gave a fold change permeability of 0.8.
